Screening data (PubChem BioAssay)
MgrA-DNA mod = S. aureus MgrA activity modulators, primary screen, biochemical, S. aureus Newman, fluorescence polarization | inhibition, % (concentration not given with the values) | MgrA-DNA binding | 84,000 tested, 0.13% active; in the data active = inhibition above about 30%, passing the limit was not always enough;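 note: 0% = protein plus DNA without compound and 100% = DNA alone without protein; higher means less MgrA bound to DNA so lower polarization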
* = called active by the depositor. Only a selection was taken, and hits are over-represented in it overall.

Screening O=C1C=C(NC2CCCC2)CC(c2ccccc2)C1 (stereo unspecified) returned MgrA-DNA mod 0.
`CC(C)c1ccc([C@@H]2Nc3ccc(C(=O)O)cc3[C@@H]3C=CC[C@@H]32)cc1` gave MgrA-DNA mod 47*.
`CCOc1ccc2nc3c(=O)[nH]c(=O)[nH]c3nc2c1` gave MgrA-DNA mod 43.
Screening N#Cc1c(Cl)cccc1NC1CCSC1 (stereo unspecified) returned MgrA-DNA mod -1.
CNC(=S)Nc1ccc(C)cc1 was read as MgrA-DNA mod -1.
O=C1c2c(O)ccc(O)c2C(=O)c2c(NCCNCCO)ccc(NCCNCCO)c21 was read as MgrA-DNA mod 47*.
For Cc1ccc(C)n1CCC(=O)O the results were MgrA-DNA mod 103*.
`CCOC(=O)c1ccc2c(c1)C1C=CCC1C(c1ccccc1F)N2` (stereo unspecified) gave MgrA-DNA mod -1.
CCOC(=O)c1ccc(-c2ccc(/C=C3\C(=O)N(c4cccc(Cl)c4)N=C3C)o2)cc1 was read as MgrA-DNA mod -3.
Screening O=C1c2ccccc2C(=O)c2c1oc(-c1ccccc1)c2C(=O)c1ccccc1 returned MgrA-DNA mod 13.
For O=C(Nc1ccc(Cl)cc1)NC1CC2CCC1C2 (stereo unspecified) the results were MgrA-DNA mod 2.
Screening O=C(O)c1ccc(-c2ccccc2)cc1 returned MgrA-DNA mod 5.
Cc1ccc(C)n1-c1sccc1C(=O)CC#N was read as MgrA-DNA mod 4.
For O=C1CC(=O)c2ccc3c4c(ccc1c24)C(=O)CC3=O the results were MgrA-DNA mod 93*.
Screening OCC(O)C1OC(c2ccccc2)OCC1O (stereo unspecified) returned MgrA-DNA mod -2.
For O=C(c1ccccc1)c1ccc2nc(-c3ccco3)c(-c3ccco3)nc2c1 the results were MgrA-DNA mod 63*.
For O=C1c2ccccc2C(=O)c2c1cccc2-c1cccc2c1C(=O)c1ccccc1C2=O the results were MgrA-DNA mod 1.
NC(CO)C(=O)NNCc1ccc(O)c(O)c1O (stereo unspecified) was read as MgrA-DNA mod 6.
CCC(=O)Nc1ccc(C(=O)CSc2ncc(C#N)c(N)n2)cc1OC was read as MgrA-DNA mod 3.
`COc1ccc2nc3c(nc2c1)-c1cccc2cccc-3c12` gave MgrA-DNA mod -1.
`O=C1C=C(C(F)(F)F)c2ccc(NC3CCCCC3)c3cccc1c23` gave MgrA-DNA mod 56*.
`CCOC(=O)Cc1csc(NS(=O)(=O)c2cc(C)c(Cl)cc2Cl)n1` gave MgrA-DNA mod 0.
CN1C(=O)/C(=c2/[nH][nH]c(=O)/c2=C\C=C\c2ccccc2)C(=O)c2ccccc21 was read as MgrA-DNA mod 56*.
For O=C(NCc1ccco1)C1CC1(c1ccccc1)c1ccccc1 (stereo unspecified) the results were MgrA-DNA mod 3.
For O=c1[nH]ncc(NCc2ccccc2)c1Cl the results were MgrA-DNA mod -1.
COc1ccc2[nH]c(=O)c(CN(Cc3cccs3)C(=O)c3cccs3)cc2c1 was read as MgrA-DNA mod -2.
For O=C1CC2(CCCC2)C(=O)N1CCNc1nccc(C(F)(F)F)n1 the results were MgrA-DNA mod 3.
`CN1C(=O)C(O)N(c2ccc(Cl)c(Cl)c2)C1=O` (stereo unspecified) gave MgrA-DNA mod -3.
`CCOc1ccc(C(=O)CSc2nnc(-c3ccco3)c(-c3ccco3)n2)cc1NC(=O)CC` gave MgrA-DNA mod 92*.
`CCc1cc2cc(C)cc(C)c2nc1SCC(=O)N1CCN(C(=O)c2ccco2)CC1` gave MgrA-DNA mod 2.
For O=C1NC(=S)N/C1=C\c1cccc(OCc2ccc(F)cc2)c1 the results were MgrA-DNA mod -2.
`COc1cccc(/C=N/NC(=O)c2cccc(OC)c2)c1` gave MgrA-DNA mod 0.
`COc1ccc(Br)cc1/C=C1/N=C(c2ccc(C)c([N+](=O)[O-])c2)OC1=O` gave MgrA-DNA mod 3.
Screening Nc1ccc(OC(F)(F)F)cc1 returned MgrA-DNA mod 0.
Cc1ccc(C)n1C(Cc1c[nH]c2ccccc12)C(=O)O (stereo unspecified) was read as MgrA-DNA mod 66*.
COCC(=O)Nc1ccc(Cl)cc1 was read as MgrA-DNA mod 0.
Clc1nc(NCc2ccco2)nc(Nc2nc(-c3ccccc3)cs2)n1 was read as MgrA-DNA mod 0.
For O=C1CC(=O)c2c1cccc2[N+](=O)[O-] the results were MgrA-DNA mod 35.
For Fc1ccc(C2Nc3ccc(Br)cc3C3C=CCC32)cc1 (stereo unspecified) the results were MgrA-DNA mod -2.
`O=C(O)C1Nc2c(I)cccc2C2C=CCC12` (stereo unspecified) gave MgrA-DNA mod 101*.
`O=C(Nc1ccc(N2CCOCC2)cc1)Nc1ccc2nc(-c3ccco3)c(-c3ccco3)nc2c1` gave MgrA-DNA mod 2.
`O=C1ON=C(c2ccccc2)/C1=C/c1c(Cl)cccc1Cl` gave MgrA-DNA mod -2.
Screening Nc1cc[n+](CC(O)CO)cc1 (stereo unspecified) returned MgrA-DNA mod 56*.
`CN1C(=O)C2C(c3cccc(Br)c3)C(C#N)=C(N)OC2N(C)C1=O` (stereo unspecified) gave MgrA-DNA mod 0.
Screening N#C/C(=C\C=C\c1ccco1)C(N)=S returned MgrA-DNA mod 100*.
For CN1CCS/C1=C\C=C1/SC(=S)N(c2ccccc2)C1=O the results were MgrA-DNA mod -5.
`O=C1C=CC(=O)C(c2ccc(C(=O)O)cc2)=C1` gave MgrA-DNA mod 83*.
`COC(=O)c1csc2c(C(F)(F)F)cc(N3CCN(C(=S)Nc4cc(C(F)(F)F)cc(C(F)(F)F)c4)CC3)nc12` gave MgrA-DNA mod 3.
For Cc1cccc(Nc2nc3nonc3nc2N2CCC(C)CC2)c1 the results were MgrA-DNA mod 0.
Screening COc1ccc(NS(=O)(=O)Cc2ccccc2)cc1 returned MgrA-DNA mod -2.
C(=NCCN=Cc1ccc2c(c1)OCO2)c1ccc2c(c1)OCO2 was read as MgrA-DNA mod -3.
Screening COc1ccccc1CNC(=O)/C=C/c1cccc(Br)c1 returned MgrA-DNA mod 2.
CCOc1ccccc1C(=O)N(C)c1ccccc1 was read as MgrA-DNA mod -1.
For Cc1c(Br)c([N+](=O)[O-])nn1CC(=O)Nc1cc(C(F)(F)F)ccc1Cl the results were MgrA-DNA mod 0.
For O=C(/C=C/c1ccco1)Nc1cccc(NC(=O)/C=C/c2ccco2)n1 the results were MgrA-DNA mod 7.
Screening N#Cc1c(N)nc2ccc(Cl)cc2c1-c1ccccc1 returned MgrA-DNA mod 5.
COc1ccccc1CNS(C)(=O)=O was read as MgrA-DNA mod 4.
Screening COC(=O)C1=C(N)C(=O)N(c2ccc(C(=O)OC)cc2)C1 returned MgrA-DNA mod 3.
For C/C(=N\N(C)c1ccccc1)C1=C(O)CC(C)(C)CC1=O the results were MgrA-DNA mod -1.
For O=C1c2cccc3c(N4CCCC4)ccc(c23)C(=O)N1c1ccccc1 the results were MgrA-DNA mod 2.
Screening NC(=O)c1ccc(NC(=O)COC(=O)c2ccccc2I)cc1 returned MgrA-DNA mod -5.
Cc1cccc(N2C(=O)c3cccc4c(N5CCNCC5)ccc(c34)C2=O)c1 was read as MgrA-DNA mod 30.
Screening CN1/C(=C\C=C(/C#N)c2nc3ccccc3[nH]2)C(C)(C)c2ccccc21 returned MgrA-DNA mod -12.
For COc1ccc(CN2C(=O)c3ccccc3C2C(=O)NCCCN2CC(C)CC(C)C2)cc1 (stereo unspecified) the results were MgrA-DNA mod 0.
Screening Cc1ccc(S(=O)(=O)Nc2ccc(N=NN3CCCCC3)cc2)cc1 returned MgrA-DNA mod -3.
O=C(NCCCO)Nc1ccc2nc(-c3ccco3)c(-c3ccco3)nc2c1 was read as MgrA-DNA mod 77*.
